Screens from PubChem.
NS3h inh CB – hepatitis C NS3 helicase inhibition, primary screen; NS3h Cy5-dT15 DNA binding, fluorescence polarization; inhibition, % at 100 µM; 1.6% of 16,000 active; AID 687043;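 active means inhibition above the average over every tested compound plus 3 SD, cut at about 40% in these data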
Cy5 interf NS3h – counter-screen for HCV NS3 helicase inhibitors: fluorescence interference | 6% of 16,000 active | fluorescence interference ratio at 100 µM | Cy5-dT15 DNA with NS3h; actives lie on both sides; signal over control mean, under 1 quenches;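 active means compound fluorescence over control fluorescence at most 0.8, a quencher, or at least a set upper limit, an enhancer; inactive means ratio between 0.8 and the set upper limit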
HCV NS3h conf – hepatitis C NS3 helicase inhibition, confirmation | NS3h binding to Cy5-dT15 DNA, fluorescence polarization | shares compounds with NS3h inh CB | 20% of 240 active | inhibition, % at 100 µM;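 active means percent inhibition of 50% or more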
SSB-DNA FP CB – counter-screen for HCV NS3 helicase inhibitors: E. coli SSB binding; inhibition, % at 100 µM; E. coli SSB binding Cy5-dT15, fluorescence polarization; AID 720486; shares compounds with NS3h inh CB; 40% of 240 active;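 active means inhibition of at least 50%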;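 further: displacers lower Cy5 polarization so higher inhibition means more SSB displaced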
Target sequence (P0AGE0 whole entry, looked up): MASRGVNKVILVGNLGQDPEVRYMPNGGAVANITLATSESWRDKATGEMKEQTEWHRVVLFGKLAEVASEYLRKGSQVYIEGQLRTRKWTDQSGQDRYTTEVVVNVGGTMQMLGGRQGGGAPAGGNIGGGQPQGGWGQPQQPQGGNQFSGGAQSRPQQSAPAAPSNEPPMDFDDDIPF
Cy5 SSB interf – Cy5 fluorescence interference in NS3h counter-screen. AID 720487. shares compounds with NS3h inh CB. fluorescence interference ratio at 100 µM. Cy5-dT15/E. coli SSB fluorescence interference; actives lie on both sides. 8% of 240 active;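 active means fluorescence interference ratio at or above 1.2, signal boosting, or at or below 0.8, signal quenching; inactive means ratio between 0.8 and 1.2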
Cy5 interf conf – Cy5 fluorescence interference, confirmation counter-screen. shares compounds with NS3h inh CB. AID 720489. fluorescence interference ratio at 100 µM, hits read low. 44% of 240 active. Cy5-dT15 DNA/NS3h fluorescence interference counterscreen;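 active means fluorescence interference ratio at or below 0.8 quencher or at or above a set limitenhancer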
Each line names hits and unclear results; the compound was inactive in the other large screens (follow-up assays come after a bar, where shown). In the library only some 6.9% were active in any assay of this set; here they are far more common.

O=C(Nc1ccc(Cl)c(Cl)c1)c1ccc2c(c1)OCCO2	none | HCV NS3h conf inactive | SSB-DNA FP CB inactive | Cy5 SSB interf inactive | Cy5 interf conf inactive
COc1ccc2c(c1)C1C=CCC1C(C(=O)O)N2 (stereo not given)	NS3h inh CB 84 | HCV NS3h conf 59 | SSB-DNA FP CB 108 | Cy5 SSB interf 1.5 | Cy5 interf conf inactive
CC1=C(C#N)c2nc(N)c(C#N)c(C)c2/C1=C/c1ccc(-c2cccc(C(=O)O)c2)o1	NS3h inh CB 121 | HCV NS3h conf 71 | SSB-DNA FP CB 152 | Cy5 SSB interf inactive | Cy5 interf conf inactive
CN(C)c1ccc(NC(=O)N2CCOCC2)cc1	NS3h inh CB 157, Cy5 interf NS3h 2.1 | HCV NS3h conf 55 | SSB-DNA FP CB 82 | Cy5 SSB interf inactive | Cy5 interf conf inactive
CC(/C=C1\SC(=S)N(C(C(=O)O)c2ccccc2)C1=O)=C\c1ccccc1 (stereo not given)	none | HCV NS3h conf inactive | SSB-DNA FP CB inactive | Cy5 SSB interf inactive | Cy5 interf conf 0.69
CCC(C(=O)Nc1nc2ccccc2s1)c1ccccc1 (stereo not given)	none
COc1ccc(OC)c(N2C(=O)NC(=O)/C(=C/C=C/c3ccccc3)C2=O)c1	NS3h inh CB 49 | HCV NS3h conf inactive | SSB-DNA FP CB inactive | Cy5 SSB interf inactive | Cy5 interf conf inactive
CCOc1ccc(/C=N/NC(=O)c2cncc(Br)c2)cc1	NS3h inh CB 57.5, Cy5 interf NS3h 0.797 | HCV NS3h conf inactive | SSB-DNA FP CB inactive | Cy5 SSB interf inactive | Cy5 interf conf inactive
O=C(Nc1ccc(Cl)c(Cl)c1)C1CC(=O)N(c2cccc([N+](=O)[O-])c2)C1 (stereo not given)	none | HCV NS3h conf inactive | SSB-DNA FP CB inactive | Cy5 SSB interf inactive | Cy5 interf conf inactive
O=C(CN1C(=O)/C(=C/c2cccc(Br)c2)SC1=S)Nc1ccccn1	none
O=C(Nc1nc(-c2ccc(Cl)cc2)cs1)c1cccs1	none | HCV NS3h conf inactive | SSB-DNA FP CB inactive | Cy5 SSB interf inactive | Cy5 interf conf 0.77
Cc1cc(C(=O)Nc2cccc(C)c2C)ccc1[N+](=O)[O-]	none
CC(C)CNC(=O)c1ccc(I)cc1	none
Cc1ccc(OCCOc2ccc(Cl)cc2/C=C2/SC(=S)N(C)C2=O)cc1	NS3h inh CB 46 | HCV NS3h conf inactive | SSB-DNA FP CB inactive | Cy5 SSB interf inactive | Cy5 interf conf 0.8
Cc1ccc(S(=O)(=O)n2cc(C=C3C(=O)NC(=S)NC3=O)c3ccccc32)cc1	NS3h inh CB 61.3 | HCV NS3h conf inactive | SSB-DNA FP CB 81.8 | Cy5 SSB interf inactive | Cy5 interf conf inactive
COC(=O)COc1ccc(C=C2C(=O)NC(=S)NC2=O)cc1OC	none
O=C(Nc1ccc2c(c1)C(=O)OC2)NC1CCCCC1	Cy5 interf NS3h 1.4
COc1cc([N+](=O)[O-])cc2c1N=C(c1ccc(Br)cc1)NO2	none
CC(=O)Oc1ccc(N2C(=O)c3ccc(C(=O)c4cccc([N+](=O)[O-])c4)cc3C2=O)cc1	none
Cc1ccc(N2C(=O)/C(=C\c3ccc(-c4ccc(Cl)c(C(=O)O)c4)o3)C(=O)NC2=S)cc1	NS3h inh CB 83.0 | HCV NS3h conf inactive | SSB-DNA FP CB 93.9 | Cy5 SSB interf inactive | Cy5 interf conf 0.729
CCOc1ccc(N(CC(=O)NCc2ccc(Cl)cc2)S(=O)(=O)c2ccc(Br)cc2)cc1	none
Cc1ccc(/C=C/C(=O)NC(=S)Nc2ccc(S(N)(=O)=O)cc2)cc1	none
COc1ccc(C(=O)/C=C/c2ccc(-c3ccc(Cl)cc3Cl)o2)cc1	none
NC(=O)N=Nc1c(O)[nH]c2ccccc12	none
O=C1C=CC(=O)N1c1ccc([N+](=O)[O-])cc1Br	NS3h inh CB 88 | HCV NS3h conf 62 | SSB-DNA FP CB inactive | Cy5 SSB interf inactive | Cy5 interf conf 0.76
CCOc1ccc(NC2=C(Cl)C(=O)N(c3cccc(Cl)c3Cl)C2=O)cc1	none
CN1CCN(C(=O)c2cnn3c2NC(c2ccc(Br)cc2)CC3C(F)(F)F)CC1 (stereo not given)	none
C/C(=N/N=C(\C)c1cccs1)C1C(=O)c2ccccc2C1=O	none
O=C1C=CC(=O)N1c1ccccc1N1C(=O)C=CC1=O	NS3h inh CB 81 | HCV NS3h conf 63 | SSB-DNA FP CB inactive | Cy5 SSB interf inactive | Cy5 interf conf inactive
O=C(CCCN1C(=O)/C(=C\c2cccc(Br)c2)SC1=S)Nc1ccc(C(=O)O)cc1	none | HCV NS3h conf inactive | SSB-DNA FP CB inactive | Cy5 SSB interf inactive | Cy5 interf conf inactive
O=Cc1ccc(OCc2ccc([N+](=O)[O-])cc2)cc1	NS3h inh CB 48.6, Cy5 interf NS3h 0.594 | HCV NS3h conf inactive | SSB-DNA FP CB inactive | Cy5 SSB interf inactive | Cy5 interf conf 0.702
Cc1ccc(N2C(=O)C=CC2=O)c(Br)c1	NS3h inh CB 76 | HCV NS3h conf 62 | SSB-DNA FP CB inactive | Cy5 SSB interf inactive | Cy5 interf conf inactive
CCOc1ccc(N2C(=O)NC(=O)/C(=C\c3ccc(OCC)c(Cl)c3)C2=O)cc1	none
COc1ccccc1N1C(=O)NC(=O)/C(=C\c2ccc(Br)cc2)C1=O	none
CC1(C)CC(=O)c2c(oc3ccc(NS(=O)(=O)c4cc(Cl)ccc4Cl)cc23)C1	none
CC(=O)N(C)N1c2ccccc2CCc2ccccc21	none
COc1cc(/C=C2/SC(=NS(=O)(=O)c3ccccc3)NC2=O)c([N+](=O)[O-])cc1OC	none
O=C(Nc1ccc(Cl)c(Cl)c1)c1cc([N+](=O)[O-])ccc1N1CCCCC1	none
O=C(/C=C/c1ccco1)Nc1ccc(O)cc1C(=O)O	NS3h inh CB 61 | HCV NS3h conf inactive | SSB-DNA FP CB 93 | Cy5 SSB interf inactive | Cy5 interf conf inactive
CCCCOc1ccc(C2NC(=O)NC(C)=C2C(=O)OCC)cc1 (stereo not given)	none
Cc1cccc(CSCc2nnc(NC(=O)Nc3ccc(Cl)cc3)s2)c1	none
COc1ccc(N2C(=O)NC(=O)/C(=C\c3ccc(O)c(Cl)c3)C2=O)cc1	NS3h inh CB 46.6 | HCV NS3h conf inactive | SSB-DNA FP CB inactive | Cy5 SSB interf inactive | Cy5 interf conf 0.749
Cc1ccc(OCc2nnc(NC(=O)Nc3cccc(Cl)c3)s2)c(C)c1	none
Cc1cc(C)c(NS(=O)(=O)c2ccc(Cl)c([N+](=O)[O-])c2)c(C)c1	none
O=C1C=CC(=O)N1c1cccc([N+](=O)[O-])c1	NS3h inh CB 63 | HCV NS3h conf 66 | SSB-DNA FP CB inactive | Cy5 SSB interf inactive | Cy5 interf conf inactive
Brc1ccc(N2COc3ccc4ccccc4c3C2)cc1	none
O=C1c2ccccc2C(=O)N1N1C(=O)c2cccc([N+](=O)[O-])c2C1=O	none
COc1ccc(OC)c(C2NC(=S)NC(C)=C2C(=O)Nc2cc(Cl)ccc2OC)c1 (stereo not given)	none
CN(C)c1ccc(/C=C(\NC(=O)c2ccccc2)C(=O)N/N=C\c2cc(O)ccc2[N+](=O)[O-])cc1	NS3h inh CB 45, Cy5 interf NS3h 0.65 | HCV NS3h conf inactive | SSB-DNA FP CB 76 | Cy5 SSB interf 0.79 | Cy5 interf conf 0.73
CCCc1cc(=O)n2[nH]c(-c3ccc(F)cc3)cc2n1	none
O=C(CN(c1cccc([N+](=O)[O-])c1)S(=O)(=O)c1ccccc1)Nc1ccc(F)c(Cl)c1	none
COc1ccc2c(c1[N+](=O)[O-])CCC/C2=N\OC(=O)c1cccc2ccccc12	none
Cc1ccc(S(=O)(=O)N2CCN(C3CC4CCC3C4)CC2)cc1 (stereo not given)	none
